Assay results reported in PubChem BioAssay (NCI).
Compounds without any hit were thinned out: in the full panel of roughly 79,000, 15% have a hit. Activity calls are given as the source filed them. Rule as the data show it: active = growth inhibition above about 70%; inactive = the rest.

How the values were obtained:
[1] = NCI Yeast Anticancer Drug Screen. Data for the rad52 strain (AID 147);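 also: 0% = growth of vehicle-treated control cultures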; details: S. cerevisiae rad52 mutant growth inhibition, stronger effect = higher value
Method in brief: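 Vehicle-treated cultures served as the reference for growth inhibition of compound-exposed yeast bearing a DNA repair mutation.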

[2] = NCI Yeast Anticancer Drug Screen. Data for the wt1 strain (AID 149);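 also: 0% = growth of vehicle-treated wt1 cultures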; details: S. cerevisiae wt1 strain (SPY 50644) growth inhibition, stronger effect = higher value
Method in brief: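 Growth inhibition read against vehicle controls after compound exposure of the wt1 yeast strain.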

[3] = NCI Yeast Anticancer Drug Screen. Data for the rad50EPP+ strain (AID 151);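 also: 0% = growth of vehicle-treated control cultures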; details: S. cerevisiae rad50 mutant strain, stronger effect = higher value
Method in brief: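 In this screen, rad50EPP+ yeast were exposed to compounds. Growth inhibition was scored against vehicle-treated controls.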

[4] = NCI Yeast Anticancer Drug Screen. Data for the mgt1 strain (AID 153); details: S. cerevisiae mgt1 mutant growth inhibition, stronger effect = higher value
Method in brief: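 mgt1 strain exposed; growth vs vehicle control recorded as inhibition.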

[5] = NCI Yeast Anticancer Drug Screen. Data for the rad50 strain (AID 155);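 also: 0% = growth of vehicle-only cultures of the same strain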; details: S. cerevisiae rad50 strain growth inhibition, stronger effect = higher value
Method in brief: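 Readout: growth inhibition relative to vehicle-treated cultures. Compound exposure was carried out in a genetically defined yeast strain deficient in DNA damage repair.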

[6] = NCI Yeast Anticancer Drug Screen. Data for the mec2-1 strain (AID 157); details: S. cerevisiae mec2-1 strain, stronger effect = higher value
Method in brief: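 Vehicle-treated cultures served as reference for growth inhibition of compound-exposed mec2-1 yeast.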

[7] = NCI Yeast Anticancer Drug Screen. Data for the rad14 strain (AID 159);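 also: 0% = growth of vehicle-treated control cultures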; details: S. cerevisiae rad14 strain growth inhibition, stronger effect = higher value
Method in brief: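 Growth inhibition vs vehicle controls; genetically altered yeast strain (DNA damage repair defect) treated with test compounds.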

[8] = NCI Yeast Anticancer Drug Screen. Data for the sgs1 mgt1 strain (AID 161);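 also: 0% = growth of cultures given vehicle only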; details: S. cerevisiae sgs1 mgt1 strain, stronger effect = higher value
Method in brief: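 Read-out: growth inhibition vs vehicle controls. Cells: mutant yeast strain deficient in DNA damage repair.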

[9] = NCI Yeast Anticancer Drug Screen. Data for the CLN2oe strain (AID 163);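 also: 0% = growth of vehicle-only control cultures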; details: S. cerevisiae CLN2oe strain, stronger effect = higher value
Method in brief: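 Inhibition relative to vehicle-treated yeast is reported. Cells: strain with genetic alteration in cell-cycle control, grown with compound.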

[10] = NCI Yeast Anticancer Drug Screen. Data for the cln2 rad14 strain (AID 165);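 also: 0% = growth equal to vehicle treated cultures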; details: S. cerevisiae cln2 rad14 strain, stronger effect = higher value
Method in brief: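 Each compound was tested on cln2 rad14 yeast. Inhibition of growth was calculated against vehicle-exposed controls.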

[11] = NCI Yeast Anticancer Drug Screen. Data for the bub3 strain (AID 167); details: S. cerevisiae bub3 mutant strain, stronger effect = higher value
Method in brief: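 Readout: yeast growth inhibition, expressed relative to vehicle-only wells. The test organism is a mutant strain from a panel with lesions in DNA repair or checkpoint genes.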

[12] = NCI Yeast Anticancer Drug Screen. Data for the wt2 strain (AID 169);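 also: 0% = growth of vehicle-treated yeast cultures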; details: S. cerevisiae wt2 strain growth inhibition, stronger effect = higher value
Method in brief: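 Inhibition of yeast growth was determined after compound treatment, normalised to controls receiving only vehicle.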

[13] = NCI Yeast Anticancer Drug Screen. Data for the mlh1 strain (AID 171);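 also: 0% = growth of vehicle-treated control cultures of the same strain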; details: S. cerevisiae mlh1 strain growth inhibition, stronger effect = higher value
Method in brief: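 Vehicle-normalised growth inhibition of a repair- or checkpoint-altered yeast strain following compound treatment.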

[14] = NCI Yeast Anticancer Drug Screen. Data for the sgs1 strain (AID 173);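 also: 0% = growth of vehicle-only control cultures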; details: S. cerevisiae sgs1 mutant, stronger effect = higher value
Method in brief: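 Screen format: yeast with repair or checkpoint alterations, compound exposure, growth read relative to vehicle.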

[15] = NCI Yeast Anticancer Drug Screen. Data for the mlh1 rad18 strain (AID 175); details: S. cerevisiae mlh1 rad18 strain growth inhibition, stronger effect = higher value
Method in brief: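 Vehicle-treated cultures served as the reference for growth inhibition in a yeast strain carrying DNA damage repair alterations exposed to each compound.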

[16] = NCI Yeast Anticancer Drug Screen. Data for the rad18 strain (AID 177); details: S. cerevisiae rad18 mutant growth inhibition, stronger effect = higher value
Method in brief: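 Test articles were incubated with altered yeast defective in DNA damage repair. Results are given as inhibition of growth versus vehicle.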

[17] = at 5.0 µM (retest, dose inferred, filed as 0.5)
[18] = at 50.0 µM (retest, dose inferred, filed as 5.0)

Measured: growth inhibition

O=c1c2ccccc2nc(-c2cccc([N+](=O)[O-])c2)n1O
active: [1]; at 11.0 µM 83% | [1]; at 33.0 µM 91% | [1]; at 100.0 µM 91% | [2]; at 33.0 µM 84% | [2]; at 100.0 µM 90% | [4]; at 33.0 µM 85% | [4]; at 100.0 µM 90% | [5]; at 11.0 µM 76% | [5]; at 33.0 µM 89% | [5]; [18] 97% | [5]; at 50.0 µM 97.8% | [5]; at 100.0 µM 91% | [6]; [18] 95% | [6]; at 50.0 µM 97.7% | [7]; at 3.7 µM 73% | [7]; at 11.0 µM 93% | [7]; at 33.0 µM 97% | [7]; at 100.0 µM 97% | [8]; [18] 97% | [8]; at 50.0 µM 98% | [10]; [18] 76% | [10]; at 50.0 µM 87.2% | [11]; [17] 71% | [11]; [18] 96% | [11]; at 50.0 µM 84.8% | [11]; at 100.0 µM 70% | [12]; at 11.0 µM 87% | [12]; at 33.0 µM 94% | [12]; at 100.0 µM 95% | [13]; at 11.0 µM 71% | [13]; at 33.0 µM 78% | [13]; at 100.0 µM 90% | [14]; at 3.7 µM 72% | [14]; at 11.0 µM 91% | [14]; at 33.0 µM 94% | [14]; at 100.0 µM 95% | [15]; [18] 98% | [15]; at 50.0 µM 98.1% | [16]; at 11.0 µM 88% | [16]; at 33.0 µM 92% | [16]; at 100.0 µM 92%
inactive: [1]; at 1.2 µM 17% | [1]; at 3.7 µM 45% | [2]; at 1.2 µM 12% | [2]; at 3.7 µM 21% | [2]; at 11.0 µM 60% | [3]; at 1.2 µM -9% | [3]; at 3.7 µM -5% | [3]; at 11.0 µM 13% | [3]; at 33.0 µM 35% | [3]; at 100.0 µM 65% | [4]; at 1.2 µM 13% | [4]; at 3.7 µM 21% | [4]; at 11.0 µM 52% | [5]; at 1.2 µM 14% | [5]; at 3.7 µM 31% | [5]; [17] 12% | [6]; at 1.2 µM 14% | [6]; at 3.7 µM 19% | [6]; [17] 7% | [6]; at 11.0 µM 37% | [6]; at 33.0 µM 58% | [6]; at 100.0 µM 68% | [7]; at 1.2 µM 36% | [8]; [17] 26% | [9]; at 1.2 µM 6% | [9]; at 3.7 µM 15% | [9]; at 11.0 µM 33% | [9]; at 33.0 µM 46% | [9]; at 100.0 µM 51% | [10]; [17] -20% | [11]; at 1.2 µM -4% | [11]; at 3.7 µM 5% | [11]; at 11.0 µM 43% | [11]; at 33.0 µM 59% | [12]; at 1.2 µM 25% | [12]; at 3.7 µM 49% | [13]; at 1.2 µM 16% | [13]; at 3.7 µM 29% | [14]; at 1.2 µM 37% | [15]; [17] 21% | [16]; at 1.2 µM 37% | [16]; at 3.7 µM 64%
